Results reported in PubChem BioAssay (EPA / NIEHS).
“And” between values parts separate entries of the source, which are not always exact repeats. Equal values may be shown once. The source holds several records for some structures; these can differ, active in one and inactive in another. The source made the active and inactive calls. The calls were made as follows: active = hit-call score of the fitted dose curve at least 0.9, where 1 is the maximum; inactive = score below 0.9.

Read-out: CD38, CD38 (gene 952)
Assay: BSK_SAg_CD38: BioMAP Diversity Plus: SAg Assay for CD38 Biomarker Activity (AID 2283087)
Conditions: primary human HUVEC with PBMC; actives raise or lower the signal
Description: BSK_SAg is a cell-based, multiplexed-readout assay that uses umbilical vein endothelium and peripheral blood mononuclear cells, a human vascular primary cell co-culture, with measurements taken at 24 hours after chemical dosing in a 96-well plate.BSK_SAg_CD38 is one of 10 assay component(s) measured or calculated from the BSK_SAg assay. It is designed to make measurements of enzyme-linked immunosorbent assay, a form of binding reporter, as detected with fluorescence intensity signals by Enzyme-linked immunosorbent assay technology.Data from the assay component BSK_SAg_CD38 was analyzed into 1 assay endpoint. This assay endpoint, BSK_SAg_CD38, was analyzed with bidirectional fitting relative to DMSO as the negative control and baseline of activity. Using a type of binding reporter, gain or loss-of-signal activity can be used to understand changes in the signaling as they relate to the gene CD38. Furthermore, this assay endpoint can be referred to as a primary readout, because this assay has produced multiple assay endpoints where this one serves a signaling function. To generalize the intended target to other relatable targets, this assay endpoint is annotated to the cytokine intended target family, where the subfamily is other cytokine.
The levels of cell surface (or secreted, indicated by the prefix "s") biomarker endpoints were measured by ELISA. Overt cytotoxicity to cells in confluent adherent cultures (all systems other than the BT system) was assessed by measuring total protein levels using sulforhodamine B (SRB) staining in parallel cultures at the time of biomarker measurements, indicated as SRB endpoints. For proliferation assays for adherent cell types, individual cell types are cultured at sub-confluence and relative cell numbers quantified by SRB staining at time points optimized for each system (48 h: 3C and CASM3C systems; 72 h: BT and HDF3CGF systems; 96 h: SAg system). SRB was performed by staining cells with 0.1% SRB after fixation with 10% TCA and reading wells at 560 nm.Viability and proliferation of PBMC (T cells) was quantified by Alamar Blue reduction for the SAg and BT systems. For PBMC viability (referred to as PBMC Cytotoxicity within the assay endpoint names), cells were plated (75,000/well in a 96-well plate) and then chemical samples added for 1 h before addition of activators, SEB and TSST-1 (20 ng/mL final concentration each). Cells were incubated for 90 h. Then, Alamar Blue (20 uL/well) (Invitrogen, Cat DAL1100) was added for 6 h, and the plates were read with a fluorescence microplate reader at 546/580 nm (excitation/emission). For PBMC proliferation, cells were plated and activated as above but incubated for only 16 h prior to addition of Alamar Blue. Plates were read after 6 h.

SMILES	outcome	AC50
FC(F)(F)C(F)(F)C(F)(F)C(F)(F)C(F)(F)C(F)(F)I	inactive	
Cc1cccc(O)c1C	inactive	
CC(C)C(=O)Nc1ccc([N+](=O)[O-])c(C(F)(F)F)c1		14.7 µM (active)
OC(O)(C(F)C(O)(O)C(F)(F)F)C(F)(F)F		16.6 µM (active) and 18.1 µM (active)
O=C(NO)C1(NS(=O)(=O)c2ccc(Oc3ccc(F)cc3)cc2)CCOCC1	inactive	
O=C(O)c1cccc(C(=O)O)c1	inactive	
CCCCN1C(=O)[C@@H]([C@H](O)C2CCCCC2)NC(=O)C12CCN(Cc1ccc(Oc3ccc(C(=O)O)cc3)cc1)CC2	inactive	
O=c1[nH]cnc2c1ncn2[C@H]1CC[C@@H](CO)O1	inactive	
O=C(Cl)C(F)(F)C(F)(F)C(F)(F)C(=O)Cl	inactive	
S=P(N1CC1)(N1CC1)N1CC1	inactive	
CCN(CC)C(=S)SSC(=S)N(CC)CC		31.7 µM (active)
OC[C@H]1O[C@@H]2O[C@H]3[C@H](O)[C@@H](O)[C@@H](O[C@H]4[C@H](O)[C@@H](O)[C@@H](O[C@H]5[C@H](O)[C@@H](O)[C@@H](O[C@H]6[C@H](O)[C@@H](O)[C@@H](O[C@H]7[C@H](O)[C@@H](O)[C@@H](O[C@H]1[C@H](O)[C@H]2O)O[C@@H]7CO)O[C@@H]6CO)O[C@@H]5CO)O[C@@H]4CO)O[C@@H]3CO	inactive	
c1ccc2ncccc2c1	inactive	
OCc1c[nH]c2ccccc12	inactive	
FC(F)C(F)(F)COCC1CO1 (stereo not given)	inactive	
CNC(C)=O	inactive	
Cc1ccc(S(=O)(=O)NC(=O)NN2CCCCCC2)cc1	inactive	
CCCC(CCC)C(=O)O	inactive	
CCCOc1ccc(S(=O)(=O)N2CCN(CC)CC2)cc1-c1nc2c(CC)n(Cc3ccccn3)nc2c(=O)[nH]1	inactive	
FC(F)=C(F)C(F)(F)C(F)(F)C(F)(F)C(F)(F)C(F)(F)C(F)(F)F	inactive	

SMILES	outcome	AC50
NNC(=O)c1ccncc1	inactive	
CC[C@H](C)C(=O)O[C@H]1C[C@H](O)C=C2C=C[C@H](C)[C@H](CC[C@@H](O)C[C@@H](O)CC(=O)O)[C@H]21	inactive	
COc1cc(C(C)C)c2c(c1)S(=O)(=O)N(COc1cc(=O)n3cccc(OCCN4CCCCC4)c3n1)C2=O	inactive	
O=C(O)c1cccc(C[C@@H]2COc3ccc(OCc4nc5cc(F)ccc5s4)cc3[C@@H]2O)c1	inactive	
C[Si](C)(C)C(F)(F)C(F)(F)C(F)(F)F	inactive	
COCc1nnc(-c2ccc[n+]([O-])c2)n1-c1c(Cl)c(Cl)cc2[nH]c(=O)c(=O)[nH]c12	inactive	
CCCCCCCCN(C)C	inactive	
C=CN1CCCC1=O	inactive	
OCCC(F)(F)C(F)(F)C(F)(F)C(F)(F)F	inactive	0.234 µM (active)
CCOC(N)=O	inactive	
Cc1nccn1-c1ccc(Sc2cccc(C3(C(N)=O)CCOCC3)c2)cc1		5.57 µM (active)
CCCCC(CC)C(=O)OCCOCCOCCOC(=O)C(CC)CCCC (stereo not given)	inactive	
Cc1nc(-c2ccccn2)ncc1C(=O)Nn1cc(C)c2cc(F)ccc21	inactive	
CCCCCCCCCC	inactive	
OCCOCCOCCO	inactive	
CCCCCCCC1CCC(=O)O1 (stereo not given)	inactive	
c1ccc2cc3ccccc3cc2c1	inactive	
NC(=O)NN=Cc1ccc([N+](=O)[O-])o1	inactive	
CCc1cccc(CC)c1N	inactive	
